The campaign covered roughly 350,000 compounds. About 2,700 (0.77%) were called active. Only a selection was taken, and actives are over-represented in it overall. Unmarked numbers belong to inactive results.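 How the source made its calls: active means inhibition reaching at least a set limit at 20 µM in the primary screen (cut at about 59% in these data); inactive means the rest.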
Test system: glucose-6-phosphate dehydrogenase-6-phosphogluconolactonase (Plasmodium falciparum 3D7)
Assay: inhibition of malaria parasite G6PD (PfGluPho) – biochemical, fluorescence intensity, uHTS, primary screen (AID 504690);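 further: 0% = DMSO wells with substrate and 100% = DMSO wells lacking glucose-6-phosphate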
Conditions: PfGluPho enzyme, NADPH resazurin-diaphorase fluorescence; at 20 µM; active compounds read high

Row | Compound | inhibition
1 | C[n+]1cccc(C(=O)O)c1 | -8.19%
2 | C=C(C)CNC(=S)N/N=C/c1ccccc1OCC(=O)O | 3.17%
3 | Cc1csc2ncc(C(=O)N(Cc3ccccc3)c3ccccn3)c(=O)n12 | -14.5%
4 | Cc1nc(=O)c(-c2ccccc2)c(C)n1-c1ccc(Br)cc1 | -0.2%
5 | NC(=O)CSc1nnc(NC(=O)c2ccc(Br)o2)s1 | 21.1%
6 | CC(C)C[C@@H](NC(=O)[C@H]1CCCN1C(=O)Cc1ccccc1)C(N)=O | -7.04%
7 | Cc1cccc(C(=O)OC(C)C(=O)NC2CCCc3ccccc32)c1O (stereo unspecified) | -19.6%
8 | CC(OC(=O)CCc1nc(=O)c2ccccc2n1C)C(=O)NCc1ccc2c(c1)OCO2 (stereo unspecified) | 5.1%
9 | Clc1ccc2c(c1)C1=C(C(c3ccncc3)O2)C(c2ccc(Br)cc2)n2ncnc2N1 (stereo unspecified) | 78.5% (active)
10 | c1ccc(-c2cn3c(n2)CCc2ccc4cccnc4c2-3)cc1 | 107% (active)
11 | Cn1c(-c2ccc(F)cc2)cc2onc(-c3ccccc3Cl)c2c1=O | 4.14%
12 | CC(=O)N(C)c1ccc(NC(=O)Nc2cccc3ccccc23)cc1 | -6.82%
13 | O=[N+]([O-])c1ccc(C=Nc2ccc(Cl)cc2Cl)s1 | 76.4% (active)
14 | CCN(CC)c1ccc(C(=O)c2cnc(/N=C/N(C)C)s2)cc1 | 11.6%
15 | O=C(Cn1nc(C(=O)O)c2ccccc2c1=O)Nc1ccc(F)cc1 | -5.5%
16 | O=C(Nc1ncccc1O)c1ccc(C(=O)c2ccccc2)cc1 | -5.63%
17 | C=CCOc1ccccc1/C=N/NC(=O)Cc1ccccc1 | 4.68%
18 | Cc1cccn2c(CN(C)C3CCCc4ccccc43)c(C(=O)N3CCOCC3)nc12 (stereo unspecified) | 62.9% (active)
19 | COCCNC(=O)CSc1nc(N)c(NC(=O)c2ccco2)c(=O)[nH]1 | 3.96%
20 | COc1ccc(C(=O)Nc2sc(C)c(C)c2CN2CCOCC2)cc1 | 3.12%
21 | CC1CCC2(CC1)NC(=O)N(CC(=O)c1ccc3c(c1)OCO3)C2=O (stereo unspecified) | 6.6%

Row | Compound | inhibition
22 | CC1CCC(NS(=O)(=O)c2ccc3c(c2)n(C)c(=O)c(=O)n3C)CC1 (stereo unspecified) | -1.38%
23 | CCC1(CC)NC(=O)N(CC(=O)OCC(=O)Nc2ccc(C(F)(F)F)cc2)C1=O | 3.64%
24 | COc1ccc(C(C)NC(=O)C2CCCC2)cc1 (stereo unspecified) | -12.4%
25 | COc1cc(C(F)(F)F)c(C(=O)N(C)c2ccc(Cl)cc2)cn1 | 5.85%
26 | Cc1ccc(-c2cc(N)on2)cc1 | 8.69%
27 | Cc1cc(C)c2c(c1)c(C)cc1nnc(SCC(=O)NCc3ccco3)n12 | 46.3%
28 | Cc1cccc(N2CCC(NCc3c(C(=O)N4CCCCC4)nc4c(C)cccn34)CC2)c1 | -3.68%
29 | O=C(N/N=C/c1cccc(Br)c1)c1ccc(N2CCCC2=O)cc1 | 9.79%
30 | CCOC(=O)c1cccc(NC(=O)CCn2nnc3ccccc32)c1 | -9.98%
31 | O=C(COC(=O)Cc1ccc(Cl)cc1Cl)NCc1ccco1 | -17.6%
32 | CC(C)NC(=O)/C(C#N)=C\c1ccc(N(C)C)c(Br)c1 | -1.04%
33 | N=c1n(Cc2ccc(Cl)cc2)c2ccccc2n1CC(O)c1ccco1 (stereo unspecified) | 8.27%
34 | Fc1ccc(/C=N/n2c(COc3ccccc3)n[nH]c2=S)cc1 | 27.2%
35 | CC1(C)CC(=O)c2cc(OCC(=O)NCC3CCCO3)ccc2O1 (stereo unspecified) | 7.52%
36 | COC(=O)c1ccc(OCC(=O)NC(C)(C)C)cc1 | 3.26%
37 | O=C(Nc1ccc2ccccc2c1[N+](=O)[O-])c1ccccc1 | 33.8%
38 | Cc1ccc2c(c1)N(CC(=O)NCC1CCCO1)C(=O)CO2 (stereo unspecified) | 0.68%
39 | NC(=O)c1c(Nc2nc3c(F)cccc3s2)sc2c1CCCC2 | 63.4% (active)
40 | CCOC(=O)C1CCN(Cc2c(C(=O)N3CCOCC3)nc3c(C)cccn23)CC1 | -12.6%
41 | COc1ccccc1-n1c(SCC(=O)Nc2ccc(Cl)cc2)nc(O)c(Cc2ccccc2)c1=O | -30.4%
42 | Cc1ccc(-n2c(N)c(C(=O)N3CCOCC3)sc2=S)c(C)c1 | -1.21%

Row | Compound | inhibition
43 | O=C(CN1CCN(c2ccc(O)cc2)CC1)Nc1cc(S(=O)(=O)N2CCOCC2)ccc1Cl | 73.8% (active)
44 | COc1cc(CNC2CCCC2)c(Br)cc1OCc1ccccc1 | -14.8%
45 | CCOc1ccc(S(=O)(=O)N2CCCC(C(=O)N3CCC(C(N)=O)CC3)C2)cc1Cl (stereo unspecified) | -4.54%
46 | O=C(COc1ccccc1)Nc1ccc(F)cc1 | -2.38%
47 | O=C(CCN1C(=O)c2ccncc2C1=O)Nc1cc(F)ccc1F | -12.6%
48 | CCN(CC)c1ccc2oc(=O)c(C)nc2c1 | 94.1% (active)
49 | O=C(Nc1cccc(Cl)c1)c1cc(S(=O)(=O)N2CCCCC2)c[nH]1 | -8.02%
50 | NC(=O)CN1CCCC1c1ccc2c(c1)OCCO2 (stereo unspecified) | 7.24%
51 | CCSc1nnc(NC(=O)c2ccc(C)cc2)s1 | 92.9% (active)
52 | C=C(C)C(=O)Nc1cccc(C2=NOC3(C2)C[C@H](C(N)=O)N(C(=O)C(c2ccccc2)c2ccccc2)C3)c1 (stereo partly specified) | -3.38%
53 | O=C(Nc1ccc(N2CCN(C(=O)c3ccccc3)CC2)c(Cl)c1)c1cccnc1 | 17.8%
54 | CCOC(=O)c1cc(-c2sc(NC(=O)c3ccccc3)nc2C)n(CCO)n1 | 5.2%
55 | Cc1nc([N+](=O)[O-])nn1C12CC3CC(CC(Br)(C3)C1)C2 | 71% (active)
56 | COc1ccccc1CN1CC(C(=O)NCCc2cn[nH]c2)CCC1=O (stereo unspecified) | -1.62%
57 | O=C1OC(Oc2ccc(Br)cc2)(c2ccccc2)c2ccccc21 (stereo unspecified) | 69.2% (active)
58 | Cc1ccc(-c2nc3ccc(Cl)cn3c2Cc2ccccc2)cc1 | 87.1% (active)
59 | COc1ccc(CN2CCCC(C(=O)N3CCCCC3)C2)cc1 (stereo unspecified) | 0.72%
60 | COc1ccc(CC(=O)NCC(=O)N/N=C/c2cc(Br)ccc2OC)cc1 | 99.2% (active)
61 | COc1ccc2[nH]c(=O)c(C3c4cc(OC)c(OC)cc4CCN3C(=O)c3ccco3)cc2c1 (stereo unspecified) | 8.2%
